From article PMC7862700, “An all-to-all approach to the identification of sequence-specific readers for epigenetic DNA modifications on cytosine” come the findings set out here.

Experiment in all cases: DAPPL (digital affinity profiling via proximity ligation, sequencing); 10 mM Tris-HCl pH 7.5, 50 mM NaCl, 1 mM DTT, 4% glycerol, room temperature, 30 min; GST-TFs on glutathione beads, 16-mer random dsDNA library, 0.1% formaldehyde crosslink after washing; high values mean tight binding
In one assay the target is T1, FLI1 (Homo sapiens, UniProt Q01543 1-452).
T1 sequence: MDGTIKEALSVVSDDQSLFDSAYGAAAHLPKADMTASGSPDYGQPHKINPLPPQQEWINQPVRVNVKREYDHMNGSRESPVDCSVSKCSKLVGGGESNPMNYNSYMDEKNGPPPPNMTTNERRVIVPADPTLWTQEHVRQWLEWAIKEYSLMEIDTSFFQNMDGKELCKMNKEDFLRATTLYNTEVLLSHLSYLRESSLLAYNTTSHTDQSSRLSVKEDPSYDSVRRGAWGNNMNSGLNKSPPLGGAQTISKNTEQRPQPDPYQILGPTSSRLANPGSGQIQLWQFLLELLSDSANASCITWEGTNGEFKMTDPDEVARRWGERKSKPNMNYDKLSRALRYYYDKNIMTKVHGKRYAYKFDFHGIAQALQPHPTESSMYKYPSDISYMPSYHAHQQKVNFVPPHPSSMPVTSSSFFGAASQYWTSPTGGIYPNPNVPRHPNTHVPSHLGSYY
The settings on record: protein: recombinant; tags: N-terminal GST; dsDNA, one strand shown. The essentials: (§1)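 In yeast, human transcription factors were expressed with a GST fusion, then pulled down on glutathione beads and given DNA barcodes. Pooled with a tag-only sample, they were exposed to 200 nmole of a 16-mer random double-stranded DNA library (Tris/NaCl/DTT/glycerol buffer, room temperature, 30 min), washed, crosslinked with 0.1% formaldehyde, proximity-ligated using BsaI/T4 ligase for 1 h at 37 °C, PCR-amplified and read on an Illumina NextSeq500. Each hexamer's frequency of reads for a factor, divided by the matching frequency for the tag-only sample, gives the binding signal.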

A further assay addresses T2, ELK1 (Homo sapiens, UniProt P19419 1-428).
T2 sequence: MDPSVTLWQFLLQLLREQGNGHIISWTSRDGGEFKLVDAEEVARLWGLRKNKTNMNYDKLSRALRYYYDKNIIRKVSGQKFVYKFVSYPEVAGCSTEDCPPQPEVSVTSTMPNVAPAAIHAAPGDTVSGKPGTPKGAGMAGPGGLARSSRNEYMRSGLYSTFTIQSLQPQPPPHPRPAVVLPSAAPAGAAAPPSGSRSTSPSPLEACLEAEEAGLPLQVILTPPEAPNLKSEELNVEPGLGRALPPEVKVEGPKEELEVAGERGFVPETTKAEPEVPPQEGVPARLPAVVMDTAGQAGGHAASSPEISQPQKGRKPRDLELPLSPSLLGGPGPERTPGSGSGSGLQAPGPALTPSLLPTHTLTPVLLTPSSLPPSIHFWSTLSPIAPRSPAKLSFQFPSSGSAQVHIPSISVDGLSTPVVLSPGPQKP
Particulars: protein: recombinant; tags: N-terminal GST; dsDNA, one strand shown. The essentials:
as §1

In another assay the target is T3, GABPA (Homo sapiens, UniProt Q06546 1-454).
T3 sequence: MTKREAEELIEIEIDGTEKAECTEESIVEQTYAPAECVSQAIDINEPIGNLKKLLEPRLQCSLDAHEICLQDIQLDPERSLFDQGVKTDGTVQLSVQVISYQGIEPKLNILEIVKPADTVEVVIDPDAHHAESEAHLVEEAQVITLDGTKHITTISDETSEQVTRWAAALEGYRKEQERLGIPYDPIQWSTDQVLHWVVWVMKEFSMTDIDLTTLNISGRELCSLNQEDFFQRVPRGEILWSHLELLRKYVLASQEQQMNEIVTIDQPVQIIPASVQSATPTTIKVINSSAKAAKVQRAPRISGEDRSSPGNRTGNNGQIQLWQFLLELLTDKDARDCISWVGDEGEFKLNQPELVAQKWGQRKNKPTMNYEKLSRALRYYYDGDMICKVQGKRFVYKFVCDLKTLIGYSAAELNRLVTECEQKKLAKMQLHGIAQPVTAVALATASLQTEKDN
Particulars: protein: recombinant; tags: N-terminal GST; dsDNA, one strand shown. The essentials:
as §1

The target in another assay is T4, ERG (Homo sapiens, UniProt P11308 1-479).
T4 sequence: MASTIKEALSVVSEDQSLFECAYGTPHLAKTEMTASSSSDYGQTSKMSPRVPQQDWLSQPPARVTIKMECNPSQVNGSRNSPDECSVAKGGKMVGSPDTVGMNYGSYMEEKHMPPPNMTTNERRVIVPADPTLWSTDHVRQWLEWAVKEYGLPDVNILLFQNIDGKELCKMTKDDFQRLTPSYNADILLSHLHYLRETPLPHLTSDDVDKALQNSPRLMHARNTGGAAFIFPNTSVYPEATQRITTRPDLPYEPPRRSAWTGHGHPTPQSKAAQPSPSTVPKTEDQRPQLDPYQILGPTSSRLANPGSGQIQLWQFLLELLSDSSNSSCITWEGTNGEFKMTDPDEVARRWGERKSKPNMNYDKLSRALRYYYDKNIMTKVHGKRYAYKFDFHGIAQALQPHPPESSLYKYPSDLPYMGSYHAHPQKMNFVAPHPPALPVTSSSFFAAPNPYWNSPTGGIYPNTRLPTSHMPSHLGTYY
Particulars: protein: recombinant; tags: N-terminal GST; dsDNA, one strand shown. The essentials:
as §1

The next assay concerns the target ELF1 (Homo sapiens, UniProt P32519 1-619). The settings on record: protein: recombinant; tags: N-terminal GST; dsDNA, one strand shown. The essentials:
as §1

A further assay concerns the target T5, EHF (Homo sapiens, UniProt Q9NZC4 1-300).
T5 sequence: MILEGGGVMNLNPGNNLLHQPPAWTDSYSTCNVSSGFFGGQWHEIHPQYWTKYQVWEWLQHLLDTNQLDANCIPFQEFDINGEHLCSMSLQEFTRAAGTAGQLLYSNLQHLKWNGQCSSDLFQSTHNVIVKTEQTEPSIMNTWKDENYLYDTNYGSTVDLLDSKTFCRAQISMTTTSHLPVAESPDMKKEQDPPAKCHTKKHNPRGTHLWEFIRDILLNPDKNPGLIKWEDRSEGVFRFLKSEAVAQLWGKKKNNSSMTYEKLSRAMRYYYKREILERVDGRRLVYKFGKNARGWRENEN
The settings on record: protein: recombinant; tags: N-terminal GST; dsDNA, one strand shown. The procedure, abridged: as §1

A further assay addresses SPI1 (Homo sapiens, UniProt P17947 1-270). The settings on record: protein: recombinant; tags: N-terminal GST; dsDNA, one strand shown. The essentials:
as §1

Another assay addresses SPIB (Homo sapiens, UniProt Q01892 1-262). Particulars: protein: recombinant; tags: N-terminal GST; dsDNA, one strand shown. The procedure, abridged:
as §1

A further assay has as its target T6, ELK3 (Homo sapiens, UniProt P41970 1-407).
T6 sequence: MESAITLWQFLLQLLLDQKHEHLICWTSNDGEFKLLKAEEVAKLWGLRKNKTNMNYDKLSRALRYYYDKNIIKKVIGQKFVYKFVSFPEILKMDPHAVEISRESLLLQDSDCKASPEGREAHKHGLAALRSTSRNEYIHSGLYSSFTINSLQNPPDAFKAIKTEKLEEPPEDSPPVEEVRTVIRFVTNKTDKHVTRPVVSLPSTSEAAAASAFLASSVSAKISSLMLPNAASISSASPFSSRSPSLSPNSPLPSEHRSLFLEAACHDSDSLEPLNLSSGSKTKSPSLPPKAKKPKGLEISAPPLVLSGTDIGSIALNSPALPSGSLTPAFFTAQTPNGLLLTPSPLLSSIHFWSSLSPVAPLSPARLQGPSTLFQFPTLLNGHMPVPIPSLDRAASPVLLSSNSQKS
Particulars: protein: recombinant; tags: N-terminal GST; dsDNA, one strand shown. The essentials: as §1

The target in the next assay is T7, FEV (Homo sapiens, UniProt Q99581 1-238).
T7 sequence: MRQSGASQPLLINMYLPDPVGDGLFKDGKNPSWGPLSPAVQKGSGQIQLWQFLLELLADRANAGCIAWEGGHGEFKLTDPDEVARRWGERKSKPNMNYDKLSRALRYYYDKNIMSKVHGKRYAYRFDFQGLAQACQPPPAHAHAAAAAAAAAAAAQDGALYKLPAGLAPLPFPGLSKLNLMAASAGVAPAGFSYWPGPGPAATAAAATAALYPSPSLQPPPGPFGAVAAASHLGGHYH
Particulars: protein: recombinant; tags: N-terminal GST; dsDNA, one strand shown. The procedure, abridged: as §1

In another assay the target is ETV5 (Homo sapiens, UniProt P41161 1-510). The settings on record: protein: recombinant; tags: N-terminal GST; dsDNA, one strand shown. The procedure, abridged: as §1
Another assay concerns the target HSF1 (Homo sapiens, UniProt Q00613 1-529). Particulars: protein: recombinant; tags: N-terminal GST; chain copies: 3; dsDNA, one strand shown. The essentials:
as §1

A further assay concerns the target T8, SPIC (Homo sapiens, UniProt Q8N5J4 1-248).
T8 sequence: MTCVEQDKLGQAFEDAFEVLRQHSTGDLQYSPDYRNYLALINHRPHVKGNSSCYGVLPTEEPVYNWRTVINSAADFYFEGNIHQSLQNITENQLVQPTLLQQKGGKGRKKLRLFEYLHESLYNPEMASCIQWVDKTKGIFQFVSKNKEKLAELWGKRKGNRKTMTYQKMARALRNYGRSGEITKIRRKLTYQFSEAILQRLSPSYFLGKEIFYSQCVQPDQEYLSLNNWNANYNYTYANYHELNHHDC
The settings on record: protein: recombinant; tags: N-terminal GST; dsDNA, one strand shown. The procedure, abridged: as §1

Another assay addresses ELF4 (Homo sapiens, UniProt Q99607 1-663). Particulars: protein: recombinant; tags: N-terminal GST; dsDNA, one strand shown. The procedure, abridged:
as §1

The target of a further assay is T9, ELK4 (Homo sapiens, UniProt P28324-2 1-405).
T9 sequence: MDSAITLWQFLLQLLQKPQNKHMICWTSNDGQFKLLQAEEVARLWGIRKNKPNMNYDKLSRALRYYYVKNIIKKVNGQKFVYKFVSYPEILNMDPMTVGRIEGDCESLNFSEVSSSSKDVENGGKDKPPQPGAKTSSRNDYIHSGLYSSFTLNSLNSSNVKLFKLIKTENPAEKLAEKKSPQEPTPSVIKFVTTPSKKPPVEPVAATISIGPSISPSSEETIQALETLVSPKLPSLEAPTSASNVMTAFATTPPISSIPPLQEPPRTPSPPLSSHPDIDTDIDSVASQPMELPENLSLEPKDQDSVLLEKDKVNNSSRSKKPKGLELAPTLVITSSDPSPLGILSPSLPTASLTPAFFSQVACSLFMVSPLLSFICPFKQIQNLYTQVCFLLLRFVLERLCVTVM
The settings on record: protein: recombinant; tags: N-terminal GST; dsDNA, one strand shown. The essentials:
as §1

The target in a further assay is T10, ETV2 (Homo sapiens, UniProt O00321 1-342).
T10 sequence: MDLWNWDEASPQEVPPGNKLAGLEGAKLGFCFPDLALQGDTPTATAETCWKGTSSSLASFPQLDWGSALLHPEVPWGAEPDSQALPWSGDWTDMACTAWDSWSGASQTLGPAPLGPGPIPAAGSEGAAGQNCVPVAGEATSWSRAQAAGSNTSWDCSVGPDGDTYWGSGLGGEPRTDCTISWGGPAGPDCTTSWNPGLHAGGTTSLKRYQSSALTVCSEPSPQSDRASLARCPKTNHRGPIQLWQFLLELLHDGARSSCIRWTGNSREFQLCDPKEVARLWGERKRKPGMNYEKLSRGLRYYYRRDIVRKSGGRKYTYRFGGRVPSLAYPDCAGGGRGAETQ
The settings on record: protein: recombinant; tags: N-terminal GST; dsDNA, one strand shown. The procedure, abridged: as §1

In the next assay the target is T11, ELF3 (Homo sapiens, UniProt P78545 1-371).
T11 sequence: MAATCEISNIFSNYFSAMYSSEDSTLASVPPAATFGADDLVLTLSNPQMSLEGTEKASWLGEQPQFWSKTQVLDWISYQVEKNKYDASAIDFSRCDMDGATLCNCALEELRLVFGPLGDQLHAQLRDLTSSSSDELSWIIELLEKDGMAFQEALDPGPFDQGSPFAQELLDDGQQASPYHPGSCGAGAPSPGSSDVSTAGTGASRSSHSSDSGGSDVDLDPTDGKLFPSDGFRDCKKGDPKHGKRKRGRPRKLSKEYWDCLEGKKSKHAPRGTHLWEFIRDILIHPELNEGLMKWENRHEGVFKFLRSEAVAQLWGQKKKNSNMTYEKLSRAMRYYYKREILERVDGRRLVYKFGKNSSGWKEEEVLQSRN
The settings on record: protein: recombinant; tags: N-terminal GST; dsDNA, one strand shown. The procedure, abridged: as §1

For a further assay, the target named is CRX (Homo sapiens, UniProt O43186 1-299). The settings on record: protein: recombinant; tags: N-terminal GST; dsDNA, one strand shown. The essentials: as §1
The next assay addresses ETV1 (Homo sapiens, UniProt P50549 1-477). Particulars: protein: recombinant; tags: N-terminal GST; dsDNA, one strand shown. The procedure, abridged: as §1

Chain of SPIB (Q01892 whole entry): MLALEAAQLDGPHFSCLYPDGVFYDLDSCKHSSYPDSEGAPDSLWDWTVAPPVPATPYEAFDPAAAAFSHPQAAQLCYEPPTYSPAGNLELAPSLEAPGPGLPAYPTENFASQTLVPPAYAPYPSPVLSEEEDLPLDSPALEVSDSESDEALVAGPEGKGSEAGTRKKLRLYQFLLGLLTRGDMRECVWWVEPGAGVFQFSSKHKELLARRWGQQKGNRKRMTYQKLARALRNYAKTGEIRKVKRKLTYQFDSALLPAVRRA
Chain of ETV1 (P50549 whole entry): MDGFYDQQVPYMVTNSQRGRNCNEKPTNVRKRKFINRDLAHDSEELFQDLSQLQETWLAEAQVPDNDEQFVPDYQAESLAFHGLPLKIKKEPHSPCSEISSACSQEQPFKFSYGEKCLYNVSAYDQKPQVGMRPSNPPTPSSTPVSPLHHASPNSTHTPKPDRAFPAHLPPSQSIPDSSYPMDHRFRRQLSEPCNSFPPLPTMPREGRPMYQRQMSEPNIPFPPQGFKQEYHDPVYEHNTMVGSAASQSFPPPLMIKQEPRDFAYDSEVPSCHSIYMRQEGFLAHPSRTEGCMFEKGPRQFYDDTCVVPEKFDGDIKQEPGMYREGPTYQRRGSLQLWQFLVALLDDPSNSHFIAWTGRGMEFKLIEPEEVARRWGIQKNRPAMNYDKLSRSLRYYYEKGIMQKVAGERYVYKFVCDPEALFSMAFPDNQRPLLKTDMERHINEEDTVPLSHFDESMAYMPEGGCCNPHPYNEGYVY
Chain of CRX (O43186 whole entry): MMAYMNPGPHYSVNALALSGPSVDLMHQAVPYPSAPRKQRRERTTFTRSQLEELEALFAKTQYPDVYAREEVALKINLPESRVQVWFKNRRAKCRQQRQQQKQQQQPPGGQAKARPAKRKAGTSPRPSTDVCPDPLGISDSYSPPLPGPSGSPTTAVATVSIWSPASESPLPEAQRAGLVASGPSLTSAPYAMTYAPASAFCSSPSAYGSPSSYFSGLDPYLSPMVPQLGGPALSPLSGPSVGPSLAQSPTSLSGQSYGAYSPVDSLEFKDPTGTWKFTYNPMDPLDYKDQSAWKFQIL
Chain of HSF1 (Q00613 whole entry): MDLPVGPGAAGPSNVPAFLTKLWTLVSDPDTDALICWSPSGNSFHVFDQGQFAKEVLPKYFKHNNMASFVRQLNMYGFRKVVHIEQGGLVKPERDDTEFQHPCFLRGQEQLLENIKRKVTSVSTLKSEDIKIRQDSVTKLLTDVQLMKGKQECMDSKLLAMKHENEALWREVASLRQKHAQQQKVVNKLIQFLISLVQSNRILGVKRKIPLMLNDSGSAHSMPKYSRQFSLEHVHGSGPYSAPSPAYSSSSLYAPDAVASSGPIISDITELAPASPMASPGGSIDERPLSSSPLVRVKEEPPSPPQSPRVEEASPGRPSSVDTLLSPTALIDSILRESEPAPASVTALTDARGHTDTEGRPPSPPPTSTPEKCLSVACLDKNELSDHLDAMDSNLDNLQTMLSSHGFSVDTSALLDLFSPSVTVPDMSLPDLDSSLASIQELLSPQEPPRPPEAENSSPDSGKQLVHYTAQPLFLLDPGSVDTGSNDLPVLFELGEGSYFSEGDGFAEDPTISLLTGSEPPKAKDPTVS
Chain of ETV5 (P41161 whole entry): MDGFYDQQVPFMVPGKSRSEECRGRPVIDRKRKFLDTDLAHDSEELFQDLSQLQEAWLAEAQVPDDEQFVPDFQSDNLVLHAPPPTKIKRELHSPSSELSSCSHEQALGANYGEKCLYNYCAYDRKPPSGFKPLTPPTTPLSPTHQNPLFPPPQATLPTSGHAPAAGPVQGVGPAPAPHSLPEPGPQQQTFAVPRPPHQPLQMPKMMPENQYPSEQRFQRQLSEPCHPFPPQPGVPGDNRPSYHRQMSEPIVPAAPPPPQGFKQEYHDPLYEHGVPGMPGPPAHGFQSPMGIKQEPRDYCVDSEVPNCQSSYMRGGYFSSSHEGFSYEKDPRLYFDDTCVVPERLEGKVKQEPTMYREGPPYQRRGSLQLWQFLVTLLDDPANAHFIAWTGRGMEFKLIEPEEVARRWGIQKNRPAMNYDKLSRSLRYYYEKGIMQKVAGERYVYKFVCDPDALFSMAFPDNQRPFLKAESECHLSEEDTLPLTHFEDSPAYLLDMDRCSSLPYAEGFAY
Chain of ELF4 (Q99607 whole entry): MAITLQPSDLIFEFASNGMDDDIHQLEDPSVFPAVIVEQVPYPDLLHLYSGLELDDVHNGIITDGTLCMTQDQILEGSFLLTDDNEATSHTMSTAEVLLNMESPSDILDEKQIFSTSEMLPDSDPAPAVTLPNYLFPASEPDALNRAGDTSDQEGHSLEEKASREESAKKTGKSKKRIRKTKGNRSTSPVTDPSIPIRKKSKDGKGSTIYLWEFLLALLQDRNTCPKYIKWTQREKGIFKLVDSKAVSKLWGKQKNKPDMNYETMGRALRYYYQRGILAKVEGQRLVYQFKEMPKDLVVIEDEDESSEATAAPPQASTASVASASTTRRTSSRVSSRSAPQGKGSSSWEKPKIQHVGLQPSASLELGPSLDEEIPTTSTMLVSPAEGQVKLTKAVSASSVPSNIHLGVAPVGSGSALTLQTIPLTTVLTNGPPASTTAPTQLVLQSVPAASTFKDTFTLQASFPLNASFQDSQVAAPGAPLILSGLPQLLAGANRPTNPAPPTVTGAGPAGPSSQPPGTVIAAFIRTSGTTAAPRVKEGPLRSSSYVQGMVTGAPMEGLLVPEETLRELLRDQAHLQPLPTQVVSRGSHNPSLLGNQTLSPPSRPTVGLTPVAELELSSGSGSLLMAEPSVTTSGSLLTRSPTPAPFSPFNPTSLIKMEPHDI
Chain of ELF1 (P32519 whole entry): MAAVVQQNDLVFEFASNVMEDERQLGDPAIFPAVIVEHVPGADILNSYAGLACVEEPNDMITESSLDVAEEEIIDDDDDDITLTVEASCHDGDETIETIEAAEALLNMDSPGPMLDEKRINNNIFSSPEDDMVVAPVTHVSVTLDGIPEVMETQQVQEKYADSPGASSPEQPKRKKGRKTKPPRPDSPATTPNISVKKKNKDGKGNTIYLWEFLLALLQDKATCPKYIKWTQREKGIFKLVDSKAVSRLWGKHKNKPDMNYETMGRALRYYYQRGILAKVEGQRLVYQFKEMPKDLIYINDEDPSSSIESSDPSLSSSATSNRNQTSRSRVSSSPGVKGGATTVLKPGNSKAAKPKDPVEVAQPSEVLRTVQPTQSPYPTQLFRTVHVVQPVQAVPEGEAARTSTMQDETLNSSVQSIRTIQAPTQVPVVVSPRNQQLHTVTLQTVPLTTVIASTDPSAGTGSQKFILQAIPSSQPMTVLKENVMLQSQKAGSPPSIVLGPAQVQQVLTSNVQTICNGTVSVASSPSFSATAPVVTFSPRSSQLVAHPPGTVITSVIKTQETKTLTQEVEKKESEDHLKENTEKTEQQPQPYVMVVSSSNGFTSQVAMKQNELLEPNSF

CTCGGC: the binding signal with FLI1 was 1.47 fold enrichment (6-mer frequency, TF over GST control); with ELK1 it was 1.33 fold enrichment (6-mer frequency, TF over GST control); with GABPA it was 1.39 fold enrichment (6-mer frequency, TF over GST control); with ERG it was 1.26 fold enrichment (6-mer frequency, TF over GST control); with ELF1, 1.38 fold enrichment (6-mer frequency, TF over GST control); in the assay with EHF, 1.52 fold enrichment (6-mer frequency, TF over GST control). Further, the binding signal is 1.45 fold enrichment (6-mer frequency, TF over GST control) with SPI1; 1.27 fold enrichment (6-mer frequency, TF over GST control) with SPIB; 1.39 fold enrichment (6-mer frequency, TF over GST control) with ELK3; 1.29 fold enrichment (6-mer frequency, TF over GST control) with FEV; 1.41 fold enrichment (6-mer frequency, TF over GST control) with ETV5; 1.31 fold enrichment (6-mer frequency, TF over GST control) with HSF1. Besides, the binding signal in the assay with SPIC is 1.26 fold enrichment (6-mer frequency, TF over GST control); with ELF4, 1.56 fold enrichment (6-mer frequency, TF over GST control); in the assay with ELK4, 1.39 fold enrichment (6-mer frequency, TF over GST control); in the assay with ETV2, 1.34 fold enrichment (6-mer frequency, TF over GST control); in the assay with ELF3 it was 1.52 fold enrichment (6-mer frequency, TF over GST control); with CRX it was 1.13 fold enrichment (6-mer frequency, TF over GST control). The binding signal in the assay with ETV1 was 1.54 fold enrichment (6-mer frequency, TF over GST control).
